Measurements taken from PubChem BioAssay AID624300 (Southern Research Specialized Biocontainment Screening …, 2012).
Among all 2,400 compounds or so, about 360 (15%) were called active.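 Rule for the calls: active = viability falls under 70% at one or more tested concentrations, taken as toxicity; inactive = viability stays over 70% at every dose.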 The list is a sample of the results. Results with a measured potency or affinity are listed apart.

assay: HeLa cell cytotoxicity, dose response, cytotoxicity control for MgcRacGAP inhibitor project (AID 624300); conditions: CellTiter-Glo luminescence, 24 h; series mostly up to 100 µM; viability: at the top concentration;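 note: 100% = median of untreated control wells on the same plate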

SMILES	viability
Oc1ccc(Nc2ncnc3ccccc23)cc1	97.4% (inactive)
Cc1cccc(Nc2c(-c3ccc(O)cc3)nc3ncccn23)c1	97.8% (inactive)
COc1ccc(/C=N/N2CCN(C)CC2)cc1O	110% (inactive)
O=c1nc2s/c(=C\c3ccc(-c4ccccc4[N+](=O)[O-])o3)c(=O)n2nc1-c1ccccc1	105% (inactive)
CC1=NOC(=O)/C1=C\c1ccc(-c2ccc(Cl)c(C(=O)O)c2)o1	104% (inactive)
C=CCn1c(SCC(=O)Nc2ccc(N(C)C)cc2)nnc1-c1cccc(C)c1	102% (inactive)
COc1ccc(NC2CCCN(C(=O)CCC3=NNC(=O)CC3)C2)cc1 (stereo not given)	99.2% (inactive)
COc1ccc(N2CCN(S(=O)(=O)c3c(C)nc4scc(C)n4c3=O)CC2)cc1	93.2% (inactive)
N/N=C(\Cc1cscn1)c1ccc(O)cc1O	99.1% (inactive)
O=C(CN1CCN(c2ccc(O)cc2)CC1)Nc1ccc2c(c1)OCCCO2	104% (inactive)
Nc1nc2c(s1)CCc1ccccc1-2	93.6% (inactive)
COc1ccc2c(C)cc3n[nH]c(=S)n3c2c1	110% (inactive)
NNc1ccc([N+](=O)[O-])c2[nH][nH]c(=O)c12	98.7% (inactive)
COc1cc(/C=N/Nc2cc(C)nc(NS(=O)(=O)c3ccccc3)n2)ccc1O	102% (inactive)
COc1ccc(-c2cnnc(N/N=C/c3ccc(O)c(O)c3)n2)cc1	95.8% (inactive)
CCN(CC)c1ccc(/C=N/Nc2nc(C)cc(C)n2)c(O)c1	101% (inactive)
Oc1ccc(C=NNc2nc3ccccc3s2)c(O)c1	90.4% (inactive)
Cc1nc2ccccc2nc1N/N=C/c1ccc(O)cc1	90.5% (inactive)
CN(C)c1ccc(/C=N\Nc2ccccn2)cc1	98.6% (inactive)
COc1ccc(NCc2ccsc2)cc1	112% (inactive)

SMILES	viability
COc1ccc(NC2CCCN(C(=O)CN3CCOC3=O)C2)cc1 (stereo not given)	99.7% (inactive)
CC1(C)CC(=O)C(C=Nc2ccc(N)cc2)=C(O)C1	107% (inactive)
COc1cc(/C=C/C(=O)OCC(=O)N2CC3(C)CC2CC(C)(C)C3)ccc1O (stereo not given)	96% (inactive)
Cn1c(=O)c2[nH]c(=S)n(Cc3ccccc3)c2n(C)c1=O	92.9% (inactive)
Cn1c(=O)[nH]c(=O)c2c1[nH]c(=S)n2CCCc1ccccc1	101% (inactive)
CN(C)c1ccc(NC(=S)NCC2CCCO2)cc1 (stereo not given)	109% (inactive)
Cc1sc2ccc3sccc3c2[n+]1C	94.5% (inactive)
Cc1cc(N(C)C)ccc1N=Nc1ccc(N)cc1	96.7% (inactive)
O=C(CN1CCN(c2ncccn2)CC1)N1CCCC1	102% (inactive)
Cc1nc2ccc(C(=O)Nc3ccc(N(C)C)cc3)cc2s1	105% (inactive)
CC(C)c1nc(SCC(=O)Nc2ccc(N(C)C)cc2)c2ccccc2n1	101% (inactive)
CCn1c(SCC(=O)Nc2ccc(N(C)C)cc2)nnc1-c1cccc(C)c1	98.4% (inactive)
Cc1ccccc1SCC(=O)OCC(=O)Nc1ccc(N(C)C)cc1	107% (inactive)
COc1cc(/C=N/NC(=O)CNc2n[nH]c(=O)[nH]c2=O)ccc1O	96.4% (inactive)
CSc1ccc(CN2CCC(N3CC(C)OC(C)C3)CC2)cc1 (stereo not given)	86.2% (inactive)
CCn1c(CSc2nc3ccccc3s2)nnc1SCC(=O)c1ccc(O)c(O)c1	90% (inactive)
C=CCn1c(SCC(=O)c2ccc(O)c(O)c2)nnc1-c1cccc(OC)c1	100% (inactive)
CN(C)c1ccc(NS(=O)(=O)c2ccc(Cl)cc2)cc1	90.5% (inactive)
CS(=O)(=O)N1CCN(C2C3CC4CC(C3)CC2C4)CC1 (stereo not given)	93.4% (inactive)
COc1cc(/C=N/NC(=O)c2ccc(-n3cccc3)cc2)ccc1O	106% (inactive)

SMILES	viability
O=C(N/N=C/c1ccc(O)cc1)c1cccc(C(F)(F)F)c1	90% (inactive)
Fc1ccc(CN2CCN(C(c3ccccc3)c3ccccc3)CC2)cc1	102% (inactive)
COc1cc(/C=N\NC(=O)c2ccc(Cn3nc([N+](=O)[O-])c(Cl)c3C)o2)ccc1O	92.3% (inactive)
O=C(O)c1cc(N2C(=O)C=CC2=O)cc(N2C(=O)C=CC2=O)c1	107% (inactive)
Oc1ccc2c(ccc3[nH]cnc32)c1	110% (inactive)
Nc1ccc2[nH]c(=S)[nH]c2c1	96.2% (inactive)
Cc1ccc(Nc2n[nH]c(=S)s2)cc1	94.3% (inactive)
COc1ccc(N2CCN(c3ccc(C(N)=O)cc3[N+](=O)[O-])CC2)cc1	95.6% (inactive)
Cc1sc2ncnc(N(C)CCc3ccccn3)c2c1C	95% (inactive)
CCOC(=O)c1c(C)[nH]sc1=S	97.5% (inactive)
CCN(CC)c1ccc(/C=N/O)cc1	99.6% (inactive)
CCN(CC)c1ccc(NC(=O)C2CCCC2)cc1	101% (inactive)
CCN(CC)c1ccc(NC(=O)Nc2ccccc2)cc1	99.7% (inactive)
CCN(CC)c1ccc(NC(=O)CSC(=O)c2ccccc2)cc1	111% (inactive)
CCN(CC)c1ccc(/C=N/N2CCOCC2)c(O)c1	109% (inactive)
CN(C)c1ccc(/C=N/N2CCN(Cc3ccccc3Cl)CC2)cc1	106% (inactive)
CCOc1cc(/C=C2\SC(=O)N=C2N)ccc1O	92.6% (inactive)
C=CCN(CC=C)C(=O)C1CCN(Cc2ccc(OCc3ccccc3)cc2)CC1	88.6% (inactive)
CC1=CC(C)(C)N(C(=O)CNC2CCCC2)c2cc(C)ccc21	85.7% (inactive)
COc1ccc(N2CCN(C(=O)NC3CCCCC3)CC2)cc1	100% (inactive)
